Assay results as given in PubChem BioAssay AID1347418 (Sanford-Burnham Center for Chemical Genomics, 2020).
The whole screen tested about 1,300 compounds, of which about 750 (58%) were called active. The list shows a part of the results.

Biological target: Sulfhydryl oxidase 1 (Homo sapiens) (UniProt O00391)
Assay: inhibition of human sulfhydryl oxidase QSOX1 – biochemical, ROS-Glo H2O2 luminescence, HTS, primary screen (AID 1347418)
Conditions: recombinant QSOX1, ROS-Glo H2O2 luminescence, at 12.5 µM, active compounds read high; active = any value above zero unless noted

Sequence of Sulfhydryl oxidase 1 (Homo sapiens) (O00391 whole entry, looked up): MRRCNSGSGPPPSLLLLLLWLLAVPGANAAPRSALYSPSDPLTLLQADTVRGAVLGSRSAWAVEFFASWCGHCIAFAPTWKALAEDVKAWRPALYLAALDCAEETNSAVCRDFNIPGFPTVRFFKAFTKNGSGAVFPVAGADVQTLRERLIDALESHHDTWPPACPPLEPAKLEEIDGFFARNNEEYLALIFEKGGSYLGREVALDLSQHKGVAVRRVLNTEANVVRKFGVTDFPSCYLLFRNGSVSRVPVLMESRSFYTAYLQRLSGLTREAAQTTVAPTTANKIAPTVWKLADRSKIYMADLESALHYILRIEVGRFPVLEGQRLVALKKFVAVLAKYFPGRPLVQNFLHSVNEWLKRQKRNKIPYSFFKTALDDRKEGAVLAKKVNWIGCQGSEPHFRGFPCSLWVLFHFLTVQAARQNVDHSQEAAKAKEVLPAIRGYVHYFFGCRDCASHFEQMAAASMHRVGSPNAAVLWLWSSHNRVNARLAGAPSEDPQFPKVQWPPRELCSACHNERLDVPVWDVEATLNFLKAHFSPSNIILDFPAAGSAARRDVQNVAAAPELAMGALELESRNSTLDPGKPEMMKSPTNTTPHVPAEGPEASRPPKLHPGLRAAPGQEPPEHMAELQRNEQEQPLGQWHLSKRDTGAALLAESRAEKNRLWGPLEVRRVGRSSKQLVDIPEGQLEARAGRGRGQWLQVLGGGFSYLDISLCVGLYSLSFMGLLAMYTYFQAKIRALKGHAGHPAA

Compound	inhibition
O=c1c2ccccc2[se]n1-c1ccccc1	61% [setting not given] (active)
C/C(O)=C(\C#N)C(=O)Nc1cc(Br)ccc1Br	-1.3% (inactive)
CC(Cc1ccc(OCC(=O)O)cc1)NCC(O)c1cccc(Cl)c1 (centres undefined)	-3.3% (inactive)
COc1ccc2c(c1)[C@@]13CCCC[C@H]1[C@@H](C2)NCC3	1.4% [setting not given] (active)
CCCN1CCO[C@@H]2c3cc(O)ccc3OC[C@H]21	4.3% (active)
C[C@H](N)Cc1cccc(C(F)(F)F)c1	1.6% [setting not given] (active)
CCCN(CCC)C1CCc2ccc(O)cc2C1 (centres undefined)	3.7% (active)
Oc1ccc2c3c1O[C@H]1c4[nH]c5c(c4C[C@@]4(O)[C@@H](C2)N(CC2CC2)CC[C@]314)C[C@@]1(O)[C@H]2Cc3ccc(O)c4c3[C@@]1(CCN2CC1CC1)[C@H]5O4	0.3% (active)
CC(=O)NBr	-4.9% (inactive)
Cc1cc([C@@H]2CCCN2C)on1	4.2% (active)
NC(=O)c1cc(N2CC2)c([N+](=O)[O-])cc1[N+](=O)[O-]	-2.6% (inactive)
O=C(O)c1nn(Cc2ccc(Cl)cc2Cl)c2ccccc12	6.3% [setting not given] (active)
CCCN1CCC[C@H](c2cccc(O)c2)C1	0.7% (active)
O=C1/C(=C/c2ccccc2)C[C@@]2(O)[C@H]3Cc4ccc(O)c5c4[C@@]2(CCN3CC2CC2)[C@H]1O5	-0.8% [setting not given] (inactive)
CC(O)(CS(=O)(=O)c1ccc(F)cc1)C(=O)Nc1ccc(C#N)c(C(F)(F)F)c1 (centres undefined)	-1.2% [setting not given] (inactive)
CC12CCC3C(CCC4=C(O)C(=O)CCC43C)C1CCC2=O (centres undefined)	0.2% [setting not given] (active)
CC(=O)c1c(O)c(C)c(O)c(Cc2c(O)c3c(c(C(=O)/C=C/c4ccccc4)c2O)OC(C)(C)C=C3)c1O	0.8% (active)
CCC1(c2ccc(N)cc2)CCC(=O)NC1=O (centres undefined)	-0.8% [setting not given] (inactive)
C=CCN(C1=NCCN1)c1c(Cl)cccc1Cl	-6.5% (inactive)
CCn1cnc2c(Nc3cccc(Cl)c3)nc(N[C@@H]3CCCC[C@@H]3N)nc21	0.3% (active)

Compound	inhibition
Nc1ccncc1	-1% [setting not given] (inactive)
NC(=O)CI	-1.4% (inactive)
O=C1NCN(c2ccccc2)C12CCN(CC1COc3ccccc3O1)CC2 (centres undefined)	-3.1% (inactive)
CCCN(CCC)CCc1ccc(O)c(O)c1	14.4% (active)
Cc1o[nH]c(=O)c1CC(N)C(=O)O (centres undefined)	4.2% (active)
O=c1[nH]c2ccccc2n1C1CCN(CCCC(c2ccc(F)cc2)c2ccc(F)cc2)CC1	4.6% [setting not given] (active)
COC[C@H]1OC(=O)c2coc3c2[C@@]1(C)C1=C(C3=O)C2CCC(=O)[C@@]2(C)C[C@H]1OC(C)=O (some centres undefined)	6% (active)
COc1ccc2[nH]cc(CCN)c2c1	-1.9% [setting not given] (inactive)
O=c1[nH]c2ccccc2n1CCCN1CCC(n2c(=O)[nH]c3cc(Cl)ccc32)CC1	-1.8% [setting not given] (inactive)
CN1CCc2cc(O)cc3c2[C@H]1Cc1ccc(O)c(O)c1-3	25.4% (active)
NC(Cc1ccc(N(CCCl)CCCl)cc1)C(=O)O (centres undefined)	32.1% (active)
CC(N)Cc1c[nH]c2ccc(O)cc12 (centres undefined)	20.8% [setting not given] (active)
NC(Cn1oc(=O)[nH]c1=O)C(=O)O (centres undefined)	2.7% (active)
O=C(CCCN1CCC2(CC1)C(=O)NCN2c1ccccc1)c1ccc(F)cc1	-1% [setting not given] (inactive)
CC(C)=CCOc1c2occc2cc2ccc(=O)oc12	2.6% [setting not given] (active)
NCc1cc(=O)[nH]o1	-4.8% (inactive)
Cc1c(C(=O)c2cccc3ccccc23)c2cccc3c2n1[C@H](CN1CCOCC1)CO3	7.5% [setting not given] (active)
CC(Cc1ccc(O)cc1)NCC(O)c1cc(O)cc(O)c1 (centres undefined)	7.9% [setting not given] (active)
CN1CC[C@@]2(C)c3cc(O)ccc3N(C)C12 (some centres undefined)	15.2% (active)
NNC(N)=O	2% (active)

Compound	inhibition
CCCn1c(=O)c2[nH]c(C3CCCC3)nc2n(CCCOC(=O)c2ccc(S(=O)(=O)F)cc2)c1=O	-1.3% (inactive)
CC(C)[C@H]1CN[C@H](C(=O)O)[C@H]1CC(=O)O	0.8% (active)
C[C@]12Cc3cn4c(nc3C=C1CCC1C2CC[C@@]2(C)[C@H]1CC[C@@]2(O)C#N)nc1ccccc14 (some centres undefined)	2.7% (active)
NC(Cc1cc(O)c(O)cc1O)C(=O)O (centres undefined)	12% (active)
NC(=O)CN1CCCC1=O	2.9% [setting not given] (active)
CN[C@@H]1C[C@@H](c2ccc(Cl)c(Cl)c2)c2ccccc21	-1.2% (inactive)
CC(=O)[C@H]1CC[C@H]2[C@@H]3CC[C@H]4C[C@H](O)CC[C@]4(C)[C@H]3C(=O)C[C@]12C	-0.2% [setting not given] (inactive)
NC(=O)COc1c(F)cc(SCCNS(=O)(=O)c2ccccc2)cc1F	4% (active)
CCCN(CCC)[C@@H]1CCc2cccc(O)c2C1	3.9% (active)
c1ccc(C2(c3ccccc3)CC2C2=NCCN2)cc1 (centres undefined)	-0.8% (inactive)
CN1CCc2cccc(Cl)c2CC1	-4.5% (inactive)
Clc1cc(I)cc(Cl)c1NC1=NCCN1	-4.1% (inactive)
CCCC(C)(COC(N)=O)COC(=O)NC(C)C (centres undefined)	1.5% [setting not given] (active)
Cc1ncc(CNC(=O)N(CCCl)N=O)c(N)n1	-0.8% (inactive)
C[C@@H]1O[C@@H](O[C@H]2C[C@@H](O)[C@]3(CO)[C@@H]4C(CC[C@]3(O)C2)[C@@]2(O)CC[C@H](C3COC(=O)C3)[C@@]2(C)C[C@H]4O)[C@H](O)[C@H](O)[C@H]1O (some centres undefined)	-6.9% (inactive)
NCCc1c[nH]c2ccccc12	5.9% [setting not given] (active)
NCC1(CC(=O)O)CCCCC1	-2.9% [setting not given] (inactive)
C#CCN[C@H](C)Cc1ccccc1	4.3% [setting not given] (active)
O=C1C=CC(=O)C=C1	-2.3% (inactive)
